Experimental findings from the supplement of paper PMC9477273 are described below.

This assay deals with DRIVER-selected RNA biosensor (aptazyme) pool. As to the kind of experiment: maximum fold change of ribozyme cleavage across biosensor pool versus no-compound control; higher = stronger biosensor response (ligand inhibits cleavage). The settings on record: 10 µM. An outline of the steps: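 Fold change of cleavage, the ratio of cleaved:uncleaved read fractions versus a no-compound condition corrected with reference sequences, is given as the maximum over all biosensors. It was measured by CleaveSeq on a pool of 1,730 array-resynthesized ribozyme biosensors transcribed by T7 with 9 mM rNTPs for 15–30 min at 37°C in the presence of one compound at 10 µM final, added from a 10x DMSO stock. After reverse transcription at 50°C, cleaved and uncleaved products were PCR-barcoded and counted by Illumina sequencing.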

Take `O=C(NCCCc1ccccc1)C1CCN(c2nnc(N3CCCC3=O)s2)CC1`: the maximum fold change amounted to 3.05.

For the compound `N#C/C(=Cc1c(Oc2ccc(cc2)Br)nc2n(c1=O)cccc2)/C(=O)N1CCOCC1`, the maximum fold change is 4.23.

The compound `CCOc1ccccc1CNC(=O)c1ccc(CS(=O)Cc2ccc(Cl)cc2)o1` (stereo unspecified) returned a maximum fold change of 4.15.

Turning to `COc1cccc(/C=N/NC(=N)N)c1O`, the maximum fold change was determined as 5.16.

`COc1cc(-c2nc3n(n2)C(c2ccncc2)C(C(N)=O)=C(C)N3)cc(OC)c1OC` (stereo unspecified) came in with a maximum fold change of 2.35.

For the compound `O=C(c1ccc(CS(=O)c2cccc(Cl)c2)o1)N1CCN(C2CCCCC2)CC1` (stereo unspecified), the maximum fold change came to 2.71.

In turn, `COc1ccc2c(c1)c(C(=O)O)c(C)n2CCc1ccc(OC)c(OC)c1` yielded a maximum fold change of 2.38.

`COc1ccc(C(=O)Cc2cc3cccc(OC)c3oc2=O)cc1` gave a maximum fold change of 1.82.

`CCOc1cc2c(cc1OCC)C1C(C(=O)N(CC)Cc3ccccc3)c3ccccc3C(=O)N1CC2` (stereo unspecified) showed a maximum fold change of 3.54.

For the compound `CCNC(=S)N1CCN=C1Nc1nc(C)cc(C)n1`, the maximum fold change was 2.17.

`Cc1cc(NC(=O)CSc2nc3ncccc3c(=O)n2CCc2ccccc2)[nH]n1` had a maximum fold change of 3.45.

The compound `O=C(c1cc(-c2ccccc2)n[nH]1)N1CCn2c1nc1ccccc12` had a maximum fold change of 5.17.

Consider `C=Cc1ccc(Cn2c(C)c(CNCCc3ccccc3)c(C(=O)O)c2C)cc1`, for which the maximum fold change is 2.07.

On to `O=C(c1ccccc1O)N1CCOCC1`, for which the maximum fold change amounted to 1.99.

With `COc1ccc(-c2c(C)nn3c(N)c(C#N)cnc23)cc1OC`, the maximum fold change amounted to 4.07.

In turn, `CCOc1ccc(CCNC(=O)Cn2ccc3cc(S(=O)(=O)N4CCCC4)ccc32)cc1` yielded a maximum fold change of 3.07.

`O=c1oc2cc(O)ccc2c2ccccc12`: the maximum fold change turned out to be 2.57.

For `CCOC(=O)C1=C(C)NC2=C(C(=O)c3ccccc32)C1c1ccc(C(F)(F)F)cc1` (stereo unspecified), the maximum fold change came to 2.29.

`COc1ccc(OC)c(/C=C2/N=C(c3ccc(OC)c(Br)c3)OC2=O)c1`: the maximum fold change is 2.65.

Compound `Cc1ccc(C)c(Cn2c(C)c(CNCCCN3CCCC3=O)c(C(=O)O)c2C)c1` came in with a maximum fold change of 2.12.

Regarding `COc1ccc(/C=c2\s/c(=C/C(=O)c3ccc(C)cc3)[nH]c2=O)cc1OC`, the maximum fold change came to 2.47.

Consider `Cc1ccc(OCC(=O)N(Cc2ccccc2F)C2CCS(=O)(=O)C2)cc1C` (stereo unspecified), for which the maximum fold change is 2.91.

For the compound `Cc1cccc(CNCc2c(C(=O)O)c(C)n(Cc3c(F)cccc3Cl)c2C)c1`, the maximum fold change was determined as 1.89.

For the compound `COCCN1C(=O)c2[nH]nc(-c3ccccc3O)c2C1c1ccccc1` (stereo unspecified), the maximum fold change stood at 3.01.

Compound `N=C1NC(=O)/C(=C/c2cc(Br)ccc2OCc2ccccc2)S1` came in with a maximum fold change of 4.89.

`COc1cc(OC)c(OC)cc1/C=C1N=C(c2ccco2)OC1=O`: the maximum fold change amounted to 2.19.

In turn, `O=C1Nc2cc(C(=O)N3CCN(c4ccco4)CC3)ccc2N/C1=C\C(=O)c1ccc(Cl)cc1` registered a maximum fold change of 5.38.

As to `CCOC(=O)c1cnc2c(C)c(Cl)ccc2c1NCc1ccco1`, the maximum fold change stood at 6.11.

For `CC1(C)CC(=O)C(=Cc2c[nH]c3ccccc23)C(=O)C1`, the maximum fold change is 2.44.

In turn, `Clc1ccc2nc3c4ccccc4cnn3c2c1` yielded a maximum fold change of 3.12.

`Cc1[nH]c2ccccc2c1/C=C1\C(=N)N2N=C(N3CCC(C)CC3)SC2=NC1=O` yielded a maximum fold change of 3.17.
